# Assay outcomes (PubChem BioAssay)
# Most compounds without a hit are left out; they make up all but 8% or so of the library.
# MCF10A rereplic: A quantitative high throughput screen for small molecules that induce DNA re-replication in MCF 10a normal breast cells; MCF 10A DNA re-replication, Hoechst nuclear intensity, 48 h; Potency, µM (top dose mostly 46.1 µM), for the others: at the top dose activity, positive = re-replication, hits mostly activators; 350,000 tested, 2.9% active; AID 624296, 2012; also: % of control where 0% means no effect; nearly all actives have a fitted effect of over 50% in size
# HT1080-NT tox: qHTS for induction of synthetic lethality in tumor cells producing 2HG: qHTS for the HT-1080-NT fibrosarcoma cell line; HT-1080-NT fibrosarcoma viability, CellTiter-Glo ATP luminescence, 48 h; Potency, µM (series often up to 46.1 µM), for inactives: top-dose activity, negative = less viability, usual class: cytotoxic; 360,000 tested, 1.6% active; AID 686970, 2013;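 also: NT is the 2HG producing partner of a matched IDH1 knockdown line; 0% = DMSO-treated cells and -100% = media-only wells without cells; nearly all actives have a fitted effect of over 55% in size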
#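 Read-out is CellTiter-Glo luminescence after 10 minutes at room temperature, following 48 hours' compound treatment of HT-1080-NT cells (750 cells/well, RPMI, 5% FBS, 37 degrees C).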
# SW480 rereplic: A quantitative high throughput screen for small molecules that induce DNA re-replication in SW480 colon adenocarcinoma cells | SW480 DNA re-replication, Hoechst DNA content imaging, 48 h | Potency, µM (top dose mostly 46.1 µM), inactives show at the highest dose re-replication activation, most hits filed as activators | 340,000 tested, 1.8% active; also: % of control where 0% means no effect; nearly all actives have a fitted effect of over 55% in size
#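 Treated cells incubate 48 hr (37 C, 5% CO2), are stained 40 min with Hoechst, and nuclear fluorescence is enumerated; a rise in nuclei with high DNA signal marks re-replication.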
# KB-V1 cytotox: qHTS assay for MDR1-selective chemotherapeutics: Primary screen using the drug-selected MDR subline cells KB-V1. KB-V1 MDR cells viability, CellTiter-Glo, 72 h. 400,000 tested, 3.4% active. AID 1347076, 2019. Potency, µM (doses to about 46.1 µM), hits mostly cytotoxic; also: % is scaled to controls: 0 for no effect and ±100 for the full control effect; nearly all actives have a fitted effect of over 60% in size
#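 Compound-treated KB-V1 multidrug-resistant cells, 72 h, 37 degrees C; viability by CellTiter-Glo. Fitted qHTS curves give the values.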
# KB-3-1 tox: qHTS assay for MDR1-selective chemotherapeutics: Primary screen using the parental adenocarcinoma cell KB-3-1 | KB-3-1 viability, CellTiter-Glo ATP luminescence, 72 h | Potency, µM (highest dose often 46.1 µM), hits mostly cytotoxic | 400,000 tested, 1.4% active | AID 1347075, 2019; also: % is scaled to controls: 0 for no effect and ±100 for the full control effect; nearly all actives have a fitted effect of over 60% in size
#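 Parental KB-3-1 adenocarcinoma cells in phenol-red-free DMEM with 10% FBS were pin-treated with compounds at several concentrations, incubated 72 h at 37 °C, and viability read by CellTiter-Glo luminescence; concentration-effect curves were fitted after normalization.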
# HT1080 IDH1KD tx: qHTS for induction of synthetic lethality in tumor cells producing 2HG: qHTS for the HT-1080-IDH1KD cell line; HT-1080 IDH1 knockdown viability, ATP luminescence, 48 h; Potency, µM (top dose mostly 46.1 µM), inactives show at the top dose activity, negative = toxicity, usual class: cytotoxic; 360,000 tested, 2% active;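 also: 0% = DMSO wells and -100% = cell-free medium wells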
#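 IDH1KD HT-1080 cells, 750/well, RPMI + 5% FBS; compound pinned after 2 h settling; 48 h, 37 °C; CellTiter-Glo luminescence; % activity normalised to DMSO and no-cell wells; curves fitted, classed by r2 and efficacy.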
# * hit, by the source's call; i = inactive; ? = inconclusive; . = no result shown; [ ] = dose if it differs, or a comment. Calls follow the shape of the dose curve; as a rule, active = well fitted curve in the direction sought with a large enough effect; inconclusive = small, poorly fitted or top-dose-only effect, or another doubt; inactive = no such curve, though single readings can be large; an effect the other way counts as inactive or inconclusive. Potency is read from the fitted curve at half-maximal effect.
SMILES,MCF10A rereplic,HT1080-NT tox,SW480 rereplic,KB-V1 cytotox,KB-3-1 tox,HT1080 IDH1KD tx
CC(=O)c1ccc(N2CCN(S(=O)(=O)c3ccc(-c4cnc(C5CC5)o4)cc3)CC2)cc1,23.0%,14.6µM*,0.4%,?,i,20.6µM*
CC(C)C[C@H](NC(=O)c1nc[nH]c1C(=O)NCC(=O)OC(C)(C)C)C(=O)OCc1ccccc1,?,0.8%,-9.5%,i,i,-0.1%
CCCCn1c(N)c(N(CCOC)C(=O)c2cc3ccccc3cc2OC)c(=O)[nH]c1=O,-0.1%,3.0%,-0.9%,?,i,4.6%
CN(C)c1ccc2c3c(ccc(N(C)C)c13)COC2,10.6%,1.9%,7.2%,i,i,2.0%
COc1ccccc1NC(=O)N1CCN(c2ccc3nnc(-c4ccc(F)cc4)n3n2)CC1,14.5%,25.9µM*,-0.8%,?,i,?
CCc1nc2ccccc2n1Cc1ccccc1OC,2.8%,-19.6%,-5.5%,14.6µM*,?,-0.8%[9.24 µM]
O=c1[nH]c(Nc2ccccc2)cc2cc(Br)ccc12,?,-11.6%,?,?,i,-22.7%
O=S1(=O)CCN(Cc2ccc(Cl)cc2)CC1,-15.0%,12.6%,0.4%,i,i,9.4%
COc1cccc(/C=N\NC(=O)c2ccc(Cn3cc(Br)c([N+](=O)[O-])n3)o2)c1O,?,?,0.731µM*,?,?,?
Oc1c(CN2CCOCC2)cc(COCc2ccccc2)c2cccnc12,?,?,3.66µM*,?,?,13µM*
CCOc1ccccc1NC(=S)NC1CCCCC1,19.2%,9.5%,4.4%,23.1µM*,i,?
Cc1ccc(NC(=O)c2ccc(S(=O)(=O)N3CCCCCC3)cc2)nc1,4.8%,?,3.5%,?,i,-11.2%
CCOC(=O)N1CCN(C(=O)C2CCCN(S(=O)(=O)c3ccc(C)cc3)C2)CC1 (stereo unspecified),-3.7%,12.1%,-5.7%,3.66µM*,i,0.2%
Cc1ccc(OCc2nnc(SCc3cc(=O)[nH]c4ccccc34)n2-c2ccccc2)cc1,1.0%,16.4µM*,4.6%,i,i,?
C/C(=N\NC(=O)CCCNc1ccc(C)cc1)c1ccccn1,?,-4.3%,?,6.51µM*,i,?
Cc1ccc(-c2csc(NC(=O)C3CCN(S(=O)(=O)c4cccs4)CC3)n2)cc1,1.8%,-12.2%,?,9.2µM*,6.51µM*,?
Cc1ccsc1C(=O)C1CCCN(Cc2cccn2-c2ccc(Cl)cn2)C1 (stereo unspecified),?,?,18.4µM*,?,i,?
O=C(N/N=C/c1cccs1)c1cccc(S(=O)(=O)Nc2ccc(Cl)cc2)c1,5.4%,11.6µM*,-26.8%,i,i,16.4µM*
CCS(=O)(=O)N1CCC(C(=O)NCc2ccc(OC)cc2OC)CC1,-2.9%,1.6%,-81.1%,i,i,7.9%
Cc1cc(NC(=O)Nc2ccc(F)cc2F)n(C)n1,?,?,3.1%,i,?,?
C=CCN=C1CCCc2c1[nH]c1ccc(C)cc21,-10.0%,14.3%,0.2%,3.26µM*,6.51µM*,5.5%
Cc1noc(C)c1CSc1nnc(C)c(=O)[nH]1,3.0%,15.7%,-3.8%,i,i,0.5%
Clc1ccc(CN2CCN(c3ccccc3)CC2)cn1,4.0%,10.3%,-11.9%,i,i,1.6%
COc1ccc(Cn2c(C)nc3c(c2=O)c2nc4ccccc4nc2n3Cc2ccco2)cc1,18.4µM*,?,20.6µM*,?,?,?
O=C1Cc2cc(S(=O)(=O)NCc3ccc(F)cc3)ccc2N1,1.6%,1.7%,-0.5%,i,i,3.1%
SMILES,MCF10A rereplic,HT1080-NT tox,SW480 rereplic,KB-V1 cytotox,KB-3-1 tox,HT1080 IDH1KD tx
O=C(NCCCn1ccnc1)Nc1cccc2ccccc12,6.4%,18.0%,-6.3%,i,i,14.6%
Cc1ccccc1OCc1n[nH]c(=S)n1-c1ccccc1,0.3%,25.4%,-2.8%,i,i,1.7%
O=C(O)CN1C(=O)/C(=C/c2ccc(N3CCCCC3)o2)SC1=S,-2.5%,-11.1%,-4.4%,i,i,-0.5%
Cc1cccc(-n2c(=O)c3ccccc3n(Cc3ccccc3)c2=O)c1,.,.,.,i,i,.
Cc1ccc(S(=O)(=O)NC2CC3CCC2C3)cc1 (stereo unspecified),?,-0.9%,1.0%,?,?,-7.6%
Cc1ccc(CC(=O)Nc2ccc3c(c2)N(C)C(=O)c2ccccc2S3)cc1,.,.,.,18.4µM*,i,.
Cc1ccc(NC(=O)CCN2CC(C)OC(C)C2)cc1C (stereo unspecified),-10.5%,9.3%,1.2%,i,i,7.6%
Cc1ccc(NC(=O)CN(C)C(=O)c2cn(Cc3ccccc3)nc2-c2cccnc2)cc1,6.7%,-0.9%,0.8%,i,i,9.9%
O=C(CNC(=O)c1ccccc1Cl)N/N=C/c1ccc([N+](=O)[O-])s1,-2.8%,?,?,?,2.59µM*,23.1µM*
CSc1ccc(CCNC(=O)CCc2nnc3ccc(N4CCCC4)nn23)cc1,1.1%,5.8%,-7.9%,i,i,-1.5%
Cc1nn(C)c(C(=O)NN)c1Cl,7.8%,1.5%,-3.8%,i,i,-14.5%
O=Cc1[nH]c2ccccc2c1N(C(=O)CCl)c1ccccc1,?,16.4µM*,-22.4%,i,i,23.1µM*
CC(C)[C@@H](NC(=O)OC(C)(C)C)c1cc(C(=O)c2c(-c3ccccc3)[nH]c3ccccc23)c(N)s1,.,?,.,23.1µM*,?,?
COc1ccc(NC(=O)C2CCCC2)cn1,3.8%,22.8%,4.3%,i,i,13.8%
COc1ccc(-c2cc(-c3ccco3)[nH]c(=O)c2C#N)cc1,12.6%,6.1%,9.5%,i,i,-0.5%
